In one assay the test system is T1, PYK2.
T1 construct: gene PTK2B
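Note: kd values determined as follow-up on hits from a single-replicate KINOMEscan panel screen.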

For the molecule `CC(C)(C)c1ccc(C(=O)Nc2cn3cc(Cl)ccc3n2)cc1`, in the assay with PYK2, the Kd was greater than 10000 nM.

Regarding `O=S(=O)(c1ccc(-c2ccnc3[nH]ccc23)cc1)N1CCCC1` [GSK846226], in the assay with RIOK1, binding was put at a Kd of 610 nM.

In the assay on RIPK1, `Cc1nnc(-c2ccc3occ(-c4ccc(S(C)=O)cc4)c3c2)[nH]1` (stereo not shown) had a Kd greater than 10000 nM.

For the molecule `Cl.NC(=O)c1cccc(Nc2nccc(Nc3ccc(Oc4cccc(Cl)c4)c(Cl)c3)n2)c1` [GW659008], in the assay with RIPK2, binding was characterised by a dissociation constant (Kd) of 44 nM.

As to `Cn1cncc1-c1ccc2ncnc(Nc3ccc(OCc4ccccc4)cc3)c2c1` [GW320571], in the assay on RIPK2, binding was put at a Kd of 91 nM.

As to `Cc1cc(N2Cc3ccccc3C2)nc(Nc2ccc(S(=O)(=O)N3CCOCC3)cc2)n1.Cl` [GSK1669917], the Kd with RIPK4 is greater than 10000 nM.

In the assay on RIPK4, `CS(=O)(=O)c1ccc(-c2nc3n(c2-c2ccncc2)CCC3)cc1` [SKF-105942] showed an equilibrium dissociation constant (Kd) greater than 10000 nM.

The values above are taken from publication PMC5540273 (PLoS ONE, 2017).
